The structures appear in SMILES notation. Where a structure was tested more than once in an assay, its records may differ in their call. The source made the active and inactive calls. The calls were made as follows: active = hit-call score of the fitted dose curve at least 0.9, where 1 is the maximum; inactive = score below 0.9.

Hepatocyte nuclear factor 3-beta (Homo sapiens), sequence (Q9Y261 whole entry, looked up): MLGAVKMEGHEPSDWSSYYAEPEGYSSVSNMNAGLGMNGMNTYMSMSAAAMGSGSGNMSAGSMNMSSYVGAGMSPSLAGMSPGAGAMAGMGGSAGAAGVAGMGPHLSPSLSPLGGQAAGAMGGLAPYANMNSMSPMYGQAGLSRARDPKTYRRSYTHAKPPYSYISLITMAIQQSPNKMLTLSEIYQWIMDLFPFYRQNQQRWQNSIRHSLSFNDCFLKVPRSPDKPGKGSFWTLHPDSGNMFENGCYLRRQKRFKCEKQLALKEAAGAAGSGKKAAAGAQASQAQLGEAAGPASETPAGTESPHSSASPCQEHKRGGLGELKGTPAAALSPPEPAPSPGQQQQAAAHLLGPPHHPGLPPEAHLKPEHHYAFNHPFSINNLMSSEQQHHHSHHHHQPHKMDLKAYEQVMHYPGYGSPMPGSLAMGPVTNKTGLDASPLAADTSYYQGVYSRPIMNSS

One test addresses Hepatocyte nuclear factor 3-beta (Homo sapiens) (UniProt Q9Y261). The experiment in a line: ATG_FoxA2_CIS: Attagene CIS-FACTORIAL HepG2 Assay for human Forkhead box A2 (FOXA2) (AID 2282942). The following applies: HepG2 cis-reporter transcription factor activity, 24 h; actives raise or lower the signal. Put shortly:
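HepG2 transiently transfected with a multiplexed cis-promoter reporter library read endogenous FOXA2 activity. After 24 h compound exposure, reporter mRNA was quantified by RT-PCR, HpaI digestion and capillary electrophoresis. Bidirectional fit against DMSO.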
For the compound `Nc1c(Oc2ccccc2)cc(O)c2c1C(=O)c1ccccc1C2=O`, the outcome was inactive.
Still for that read-out and setting: to `C[C@]12CC[C@@H](O)C[C@@H]1CC[C@@H]1[C@@H]2CC[C@]2(C)C(=O)CC[C@@H]12` belongs “inactive”; to `C=C(C)[C@@H]1CC=C(C=O)CC1`, “inactive”.
Still for that read-out and setting: the same measure for `CN(C)[C@@H]1C(=O)C(C(N)=O)=C(O)[C@@]2(O)C(=O)C3=C(O)c4c(O)ccc(Cl)c4[C@@](C)(O)[C@H]3C[C@@H]12`: “inactive”; for `Cc1cc(C)cc(C)c1`: “inactive”; for `O=c1[nH]c2ccccc2n1C1CCN(CCCC(c2ccc(F)cc2)c2ccc(F)cc2)CC1`: “inactive”.
As to `C1CN2CCN1CC2`, the call was inactive.
Same read-out and setting: the same measure for `COCC(=O)N(c1c(C)cccc1C)[C@H](C)C(=O)OC`: “inactive”; for `CCCSP(=S)(OCC)Oc1ccc(SC)cc1` (centres undefined): “inactive”; for `CCOc1ccc(N)cc1`: “inactive”.
The same measure, in the same setting: the same measure for `COc1ccc([N+](=O)[O-])cc1O`: “inactive”; for `OC(Cc1ccccc1Cl)(Cn1[nH]cnc1=S)C1(Cl)CC1` (centres undefined): “inactive”; for `CC(C)[N+](=O)[O-]`: “inactive”.
For the compound `O=C(CCl)Nc1ccccc1`, the compound was called inactive.
On to `CC(C=O)Cc1ccc2c(c1)OCO2` (centres undefined), for which the compound was classed as inactive.
On the same count and under the same terms, to `CC(C)O.CC(C)O.OCCN(CCO)CCO.OCCN(CCO)CCO.[Ti]` belongs “inactive”; to `CCCCOC(C)=O`, “inactive”; to `Cc1ccc(OP(=O)(Oc2ccc(C)cc2C)Oc2ccc(C)cc2C)c(C)c1`, “inactive”.
Regarding `CC(C)(C)c1ccc(CCOc2ncnc3ccccc23)cc1`, the compound was classed as inactive.
As to `Clc1cc(C(Cl)(Cl)Cl)cnc1Cl`, the result was inactive.
For `CCCCS(=O)(=O)Cl`, the outcome was inactive.
In the case of `N#Cc1ccccc1N`, the compound was called inactive.
Regarding `OCCN(CCO)CCO`, the compound was called inactive.
For `BrCC(Br)c1ccccc1` (centres undefined), the compound was called inactive.
In the case of `C=CC(Cl)CCl` (centres undefined), the result was inactive.
For the compound `O=[N+]([O-])c1ccc(Cl)c([N+](=O)[O-])c1`, the compound was classed as inactive.
With `CCC(C)(C#N)N=NC(C)(C#N)CC` (centres undefined), the compound was called inactive.
Regarding `CC(C)(C1CCC(O)CC1)C1CCC(O)CC1` (centres undefined), the compound was classed as inactive.
`C=CC(=O)NC(C)(C)CC(C)=O`: the compound was called inactive.
Still for that read-out and setting: the same measure for `Cc1cc(SCc2sc(-c3ccc(C(F)(F)F)c(F)c3)nc2C)ccc1OCC(=O)O`: “inactive”; for `c1ccc2sc(SNC3CCCCC3)nc2c1`: “inactive”; for `CCOC(=O)C(SP(=S)(OC)OC)c1ccccc1` (centres undefined): “inactive”.
A word on the AC50: it is the concentration giving half of the maximal activity seen. For the compound `c1csc(-c2ccc(-c3cccs3)s2)c1`, the AC50 was 4.46 µM (active).

Test system in the next test: not listed separately
As to the kind of experiment: ATG_FoxO_CIS: Attagene CIS-FACTORIAL HepG2 Assay for human Forkhead box O (FoxO) (AID 2282943). Conditions: HepG2 Attagene cis-reporter, FoxO element, mRNA; actives raise or lower the signal. Put shortly:
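HepG2 cells transiently transfected with cis-element-driven reporter units report endogenous FoxO activity. After 24 h chemical exposure, reporter mRNA quantified by RT-PCR, fluorescent labeling, HpaI digestion and capillary electrophoresis; bidirectional fit versus DMSO.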
Turning to `Nc1c(Oc2ccccc2)cc(O)c2c1C(=O)c1ccccc1C2=O`, the compound was classed as inactive.
On to `C=CCN=C=S`, for which the result was inactive.
In the case of `C[C@]12CC[C@@H](O)C[C@@H]1CC[C@@H]1[C@@H]2CC[C@]2(C)C(=O)CC[C@@H]12`, the result was inactive.
For the compound `C#CCOC(=O)/C=C(C)/C=C/CC(C)CCCC(C)C` (centres undefined), the result was inactive.
For `C=C(C)[C@@H]1CC=C(C=O)CC1`, the outcome was inactive.
`CN(C)[C@@H]1C(=O)C(C(N)=O)=C(O)[C@@]2(O)C(=O)C3=C(O)c4c(O)ccc(Cl)c4[C@@](C)(O)[C@H]3C[C@@H]12`: the result was inactive.
On the same count and under the same terms, the same measure for `Cc1cc(C)cc(C)c1`: “inactive”; for `O=c1[nH]c2ccccc2n1C1CCN(CCCC(c2ccc(F)cc2)c2ccc(F)cc2)CC1`: “inactive”.
Consider `C=CCCl`, for which the compound was called inactive.
For the compound `C1CN2CCN1CC2`, the compound was classed as inactive.
In the case of `COCC(=O)N(c1c(C)cccc1C)[C@H](C)C(=O)OC`, the compound was classed as inactive.
For `CCCSP(=S)(OCC)Oc1ccc(SC)cc1` (centres undefined), the outcome was inactive.
`CCOc1ccc(N)cc1`: the call was inactive.
With `COc1ccc([N+](=O)[O-])cc1O`, the outcome was inactive.
On to `OC(Cc1ccccc1Cl)(Cn1[nH]cnc1=S)C1(Cl)CC1` (centres undefined), for which the compound was called inactive.
In the case of `CC(C)(C)c1ccccc1O`, the compound was called inactive.
`CC(C)[N+](=O)[O-]`: the call was inactive.
Consider `CCCCCCCCCCCCc1cccc(S(=O)(=O)O)c1`, for which the outcome was inactive.
Regarding `O=C(CCl)Nc1ccccc1`, the AC50 was 83.2 µM (active).
Consider `CC(C=O)Cc1ccc2c(c1)OCO2` (centres undefined), for which the result was inactive.
The same measure, in the same setting: to `BrCCCCBr` belongs “inactive”.
`CC(C)O.CC(C)O.OCCN(CCO)CCO.OCCN(CCO)CCO.[Ti]`: the result was inactive.
Turning to `CCCCOC(C)=O`, the result was inactive.
Take `Cc1ccc(OP(=O)(Oc2ccc(C)cc2C)Oc2ccc(C)cc2C)c(C)c1`: the compound was classed as inactive.
As for `CC(C)(C)c1ccc(CCOc2ncnc3ccccc23)cc1`, the call was inactive.
For `CCOc1cc(C=O)ccc1O`, the compound was classed as inactive.
For the compound `Clc1cc(C(Cl)(Cl)Cl)cnc1Cl`, the compound was called inactive.
For `CCCCS(=O)(=O)Cl`, the compound was called inactive.
As to `N#Cc1ccccc1N`, the compound was classed as inactive.
As to `OCCN(CCO)CCO`, the compound was classed as inactive.
`BrCC(Br)c1ccccc1` (centres undefined): the compound was called inactive.
Turning to `C=CC(Cl)CCl` (centres undefined), the call was inactive.
Turning to `O=[N+]([O-])c1ccc(Cl)c([N+](=O)[O-])c1`, the outcome was inactive.
As to `CCC(C)(C#N)N=NC(C)(C#N)CC` (centres undefined), the compound was called inactive.
Consider `CC(C)(C1CCC(O)CC1)C1CCC(O)CC1` (centres undefined), for which the outcome was inactive.
Turning to `C=CC(=O)NC(C)(C)CC(C)=O`, the result was inactive.
With `Cc1cc(SCc2sc(-c3ccc(C(F)(F)F)c(F)c3)nc2C)ccc1OCC(=O)O`, the compound was classed as inactive.
Regarding `c1ccc2sc(SNC3CCCCC3)nc2c1`, the compound was classed as inactive.
Consider `CCOC(=O)C(SP(=S)(OC)OC)c1ccccc1` (centres undefined), for which the result was inactive.
As for `c1csc(-c2ccc(-c3cccs3)s2)c1`, the compound was called inactive.

Test system in another test: not listed separately
The experiment in a line: ATG_GATA_CIS: Attagene CIS-FACTORIAL HepG2 Assay for human GATA Binding Protein (AID 2282944). The following applies: HepG2 GATA cis-element reporter, Attagene multiplex mRNA; actives raise or lower the signal. In short, it runs like this:
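Transient MRTU transfection, HepG2, 24 h compound exposure. Total RNA → oligo(dT) RT → PCR → 6-FAM primer extension → HpaI cut → CE. Bidirectional fit vs DMSO.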
For the compound `Nc1c(Oc2ccccc2)cc(O)c2c1C(=O)c1ccccc1C2=O`, the result was inactive.
The same measure, in the same setting: to `C=CCN=C=S` belongs “inactive”; to `C[C@]12CC[C@@H](O)C[C@@H]1CC[C@@H]1[C@@H]2CC[C@]2(C)C(=O)CC[C@@H]12`, “inactive”.
For `C#CCOC(=O)/C=C(C)/C=C/CC(C)CCCC(C)C` (centres undefined), the outcome was inactive.
Take `C=C(C)[C@@H]1CC=C(C=O)CC1`: the outcome was inactive.
For `CN(C)[C@@H]1C(=O)C(C(N)=O)=C(O)[C@@]2(O)C(=O)C3=C(O)c4c(O)ccc(Cl)c4[C@@](C)(O)[C@H]3C[C@@H]12`, the result was inactive.
On to `Cc1cc(C)cc(C)c1`, for which the outcome was inactive.
`O=c1[nH]c2ccccc2n1C1CCN(CCCC(c2ccc(F)cc2)c2ccc(F)cc2)CC1`: the compound was called inactive.
As for `C=CCCl`, the outcome was inactive.
For `C1CN2CCN1CC2`, the result was inactive.
Regarding `COCC(=O)N(c1c(C)cccc1C)[C@H](C)C(=O)OC`, the compound was called inactive.
For the compound `CCCSP(=S)(OCC)Oc1ccc(SC)cc1` (centres undefined), the call was inactive.
On to `CCOc1ccc(N)cc1`, for which the compound was classed as inactive.
The same measure, in the same setting: to `COc1ccc([N+](=O)[O-])cc1O` belongs “inactive”.
On the same count and under the same terms, to `OC(Cc1ccccc1Cl)(Cn1[nH]cnc1=S)C1(Cl)CC1` (centres undefined) belongs “inactive”; to `CC(C)(C)c1ccccc1O`, “inactive”.
Still for that read-out and setting: to `CC(C)[N+](=O)[O-]` belongs “inactive”.
For `CCCCCCCCCCCCc1cccc(S(=O)(=O)O)c1`, the result was inactive.
As for `O=C(CCl)Nc1ccccc1`, the AC50 was 161 µM (active).
Consider `CC(C=O)Cc1ccc2c(c1)OCO2` (centres undefined), for which the compound was classed as inactive.
For the compound `BrCCCCBr`, the compound was classed as inactive.
The same measure, in the same setting: the same measure for `CC(C)O.CC(C)O.OCCN(CCO)CCO.OCCN(CCO)CCO.[Ti]`: “inactive”.
For `CCCCOC(C)=O`, the AC50 was 154 µM (active) and the compound was classed as inactive.
Take `Cc1ccc(OP(=O)(Oc2ccc(C)cc2C)Oc2ccc(C)cc2C)c(C)c1`: the compound was called inactive.
Turning to `CC(C)(C)c1ccc(CCOc2ncnc3ccccc23)cc1`, the call was inactive.
Turning to `CCOc1cc(C=O)ccc1O`, the compound was classed as inactive.
As to `Clc1cc(C(Cl)(Cl)Cl)cnc1Cl`, the compound was classed as inactive.
`CCCCS(=O)(=O)Cl`: the compound was classed as inactive.
Same read-out and setting: to `N#Cc1ccccc1N` belongs “inactive”.
On to `OCCN(CCO)CCO`, for which the call was inactive.
Consider `BrCC(Br)c1ccccc1` (centres undefined), for which the compound was called inactive.
Regarding `C=CC(Cl)CCl` (centres undefined), the result was inactive.
In the case of `O=[N+]([O-])c1ccc(Cl)c([N+](=O)[O-])c1`, the result was inactive.
As to `CCC(C)(C#N)N=NC(C)(C#N)CC` (centres undefined), the outcome was inactive.
With `CC(C)(C1CCC(O)CC1)C1CCC(O)CC1` (centres undefined), the compound was called inactive.
`C=CC(=O)NC(C)(C)CC(C)=O`: the compound was called inactive.
Regarding `Cc1cc(SCc2sc(-c3ccc(C(F)(F)F)c(F)c3)nc2C)ccc1OCC(=O)O`, the compound was called inactive.
Consider `c1ccc2sc(SNC3CCCCC3)nc2c1`, for which the call was inactive.
For `CCOC(=O)C(SP(=S)(OC)OC)c1ccccc1` (centres undefined), the result was inactive.
As for `c1csc(-c2ccc(-c3cccs3)s2)c1`, the call was inactive.

For the origin of these results see PubChem BioAssay (EPA / NIEHS).
